Data reported in PubChem BioAssay AID493208 (National Center for Advancing Translational Sciences (NCATS), 2011).
The whole screen tested about 44,000 compounds, of which about 340 (0.77%) were called active. Roughly 5% stayed inconclusive and do not appear here. Calls come from the whole dose curve; as a rule, active = well fitted inhibition curve with a large enough effect; inconclusive = small, poorly fitted or top-dose-only effect; inactive = flat fitted curve, though single readings scatter. Many of the other results were omitted from the sample, so actives are more common in it than they were.

assay: Acumen qHTS Assay for Inhibitors of the mTORC1 Signaling Pathway in MEF (Tsc2-/-, p53-/-) Cells: Sytravon; settings: phospho-rpS6 immunofluorescence/PI, 24 h; series mostly up to 38.3 µM; activity change, negative = inhibition: at the top concentration; note: nearly all actives have a fitted effect of over 50% in size;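 for activity change, negative = inhibition: plate controls were DMSO for no effect and rapamycin for full effect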
From the text: NIH Molecular Libraries Probe Production Centers Network [MLPCN] NIH Chemical Genomics Center [NCGC] MLPCN Grant: NS059428-01 Assay Submitter (PI): Blenis, John; Hoffman, Greg; Harvard University NCGC Assay Overview: The mammalian target of rapamycin (mTOR) is an intracellular serine/threonine kinase Aberrant regulation of mTOR signaling plays a causative role in a number of human diseases, including cancer, benign tumors such as lymphangioleiomyomatosis (LAM) and Tuberous Sclerosis Complex (TSC), and metabolic diseases such as diabetes and obesity. This project aims to identify inhibitors of ribosomal protein S6 (rpS6) phosphorylation. The phosphorylation of rpS6 is a key event downstream of mTOR activation. The assay uses a phospho-specific antibody of phospho-rpS6 to detect inhibitors of mTOR activation. Mutations in the Tsc1 and Tsc2 genes are the underlying genetic lesions responsible for TSC, causing constitutive activation of the mTORC1 pathway and leading to profound effects on cell metabolism. Aberrant metabolism in cancer has recently received significant attention as a target to develop therapeutic agents in the treatment of cancer.1 As Tsc2-/- cells have lost the ability to respond to energy and growth factor deprivation, these cells are unable to properly down regulate cellular biosynthetic processes in response to metabolic stress, and are thus extremely sensitive to glucose deprivation-induced death.2 A central goal of this project is to explore the unique cell survival and metabolic properties of cells with Tsc1 or Tsc2 by screening for compounds that selectively target the Tsc2-/- MEFs by screening both Tsc2-/- and WT MEF cell lines. We hope to better understand these aspects of TSC physiology in order to exploit them for therapeutic benefit.
NCGC Acumen Assay Protocol Summary: For quantitative high throughput analysis of mTORC1 signaling, we developed a cell-based assay for immuno-fluorescence based detection of rpS6 phosphorylation on the Acumen Explorer that will be used a platform for the primary small molecule screen. Mouse embryonic fibroblasts (MEFs) are cultured in 1536-well plates using DMEM + 10% FBS. Twenty-four hrs after plating, test compounds (solubilized in DMSO) are delivered and incubated with the cells for 24 hrs at 37 degree Celsius. Following the incubation, media with compound is aspirated and the cells are fixed in 4% paraformaldehyde (PFA) containing PBS + 0.2% TX-100. Next, PFA is aspirated, cells are washed two times with PBS plus 0.2% TX-100 and the cells are blocked for 1 hr at room temperature (blocking buffer: LiCOR Blocking Buffer plus 0.2% TX-100). […] Cells are washed two times with PBS plus 0.2% TX-100, and stained with 10 uM propidium iodide (PI) for 20-25 minutes for cell number measurement (1:500 dilution of Hoescht staining is also added for IN Cell imaging). The plates are scanned on the Acumen Explorer laser scanning instrument (TTP Labtech) using the 488nm laser for simultaneous excitation of the Alexa-488 and PI. […] The normalized phospho-S6 staining is calculated as the ratio of the integrated Alexa 488 intensity divided by the integrated PI intensity for the single concentration rapamycin control (7.5 nM) and DMSO columns. […] Inhibition of the pathway is defined based on the normalized phospho-S6 intensity in rapamycin treated cells. Active cells are defined as those with a normalized phospho-S6 staining above this threshold, and each treatment is reported as the % positive cells in the well, where thresholds are defined by selecting wells with the highest and lowest signal and differentiating between the % non-active and % active populations. In addition to the pathway specific phospho-S6 endpoint, the number of PI stained cells from the Acumen is recorded as a measure of cell viability. The primary screen was performed with a MEF cell line in a defined genetic background, Tsc2-/-, p53-/- cell line stably transfected with an empty vector control (Tsc2-/- MEF).
Potency is the fitted concentration of half-maximal effect.

Row | Compound | activity change, negative = inhibition | Potency
1 | CCOc1ccc(-n2nc3ccc(NC(=O)c4ccc(OC)c(Cl)c4)cc3n2)cc1 | 2.46% (inactive) | 
2 | CCCn1ccc2c(OCC(=O)NCc3ccc(F)cc3)cccc2c1=O | -1.85% (inactive) | 
3 | COc1cccc(C(=O)Nc2ccc3nc4n(c(=O)c3c2)CCCCC4)c1 | -1.75% (inactive) | 
4 | COc1ccc(N2C(=O)CSC23C(=O)N(Cc2cccc(F)c2)c2ccccc23)cc1Cl (stereo not drawn) | -3.26% (inactive) | 
5 | CCCN1C(=O)C(O)(CC(=O)c2ccc(CC)cc2)c2cc(Br)ccc21 (stereo not drawn) |  | 4.65 µM (active)
6 | Cc1ccc(Cn2c(=O)n(-c3ccc(C)cc3)c(=O)c3c2c2cc(C)ccc2n3C)cc1 | -1.48% (inactive) | 
7 | Cc1ccc(CNC(=O)CSc2c3c(nc4cc(Cl)ccc24)CCCC3)cc1 | -6.2% (inactive) | 
8 | CSc1oc(-c2cccs2)nc1S(=O)(=O)c1ccc(Br)cc1 | 2.88% (inactive) | 
9 | Cc1ccc(S(=O)(=O)c2nnn3c2nc(N2CCN(c4ccccc4F)CC2)c2cc(Cl)ccc23)cc1C | -0.0789% (inactive) | 
10 | CCn1c(=O)c2cc(C(=O)NCCc3ccc(Cl)cc3)sc2c2ccccc21 | 1.55% (inactive) | 
11 | COc1ccc(C)cc1N(CC(=O)N1CCC(C)CC1)S(=O)(=O)c1ccc(C)cc1 | 2.44% (inactive) | 
12 | COc1cccc(Nc2nc3ccccc3c3nncn23)c1 | -4.37% (inactive) | 
13 | N#C/C(=C\c1ccccc1F)c1nc2ccccc2c(=O)[nH]1 | 7.42% (inactive) | 
14 | COc1cccc(CNC(=O)CSc2c3c(nc4cc(Cl)ccc24)CCCC3)c1 | 3.18% (inactive) | 
15 | O=C1CN(C(=O)Nc2ccccc2C(F)(F)F)C(c2ccccc2)c2c(sc3c2CCCC3)N1 (stereo not drawn) | 4.23% (inactive) | 
16 | CCOC(=O)c1nc(Nc2ccc(C(=O)OC)cc2)c2ccccc2n1 | -14.8% (inactive) | 
17 | Cc1nc2ccn(Cc3cccs3)c(=O)c2cc1C(=O)NCc1ccc(Cl)cc1 | -5.14% (inactive) | 
18 | CCN1CCN(c2cc(C)c3cc(NC(=O)c4cc(Cl)ccc4OC)ccc3n2)CC1 |  | 2.61 µM (active)
19 | COc1ccc(C(=O)Nc2ccc3nc(N4CCCCC4)cc(C)c3c2)cc1OC |  | 13.1 µM (active)
20 | Cc1ccc(S(=O)(=O)c2cn(Cc3ccccc3)c3cc(N4CCCC4)c(F)cc3c2=O)c(C)c1 | -7.49% (inactive) | 
21 | CCN(C(=O)CSc1nnc(C)n2c1cc1occc12)c1ccccc1 | -2.15% (inactive) | 
22 | CC1=C(C(=O)OCC(C)C)C(c2ccc(OCc3ccccc3)cc2)N2C(=O)CCSC2=N1 (stereo not drawn) | -27.7% (inactive) | 
23 | CCOC(=O)c1c(C)[nH]c(CCC(=O)NCCCN2CCN(c3cc(C)ccc3C)CC2)c1C |  | 13.1 µM (active)
24 | CC1CCCCN1CCCNC(=O)Cn1ncc2c([nH]c3ccccc32)c1=O (stereo not drawn) | -1.23% (inactive) | 

Row | Compound | activity change, negative = inhibition | Potency
25 | Cc1ccc(C)c(N2CCN(CCCNC(=O)Nc3ccc(Cl)cc3)CC2)c1 |  | 18.5 µM (active)
26 | O=C(/C=C/c1cn(CC(O)CN2CCc3ccccc32)c2ccccc12)c1ccc(Br)cc1 (stereo not drawn) | -17.5% (inactive) | 
27 | O=c1cc(-c2ccccc2)n2c(SCc3ccccc3)nnc2[nH]1 | 0.0486% (inactive) | 
28 | Cc1ccc2nc(/C(C#N)=C/c3ccc(-c4ccc(C(=O)OC(C)C)cc4)o3)[nH]c2c1 | -18.9% (inactive) | 
29 | Cc1ccc(Cn2c(C)c3cnn(CC(=O)NCc4ccccc4)c(=O)c3c2C)cc1 | -12.7% (inactive) | 
30 | CCc1cccc(C)c1Nc1c(-c2ccc(N(C)C)cc2)nc2ncccn12 |  | 13.1 µM (active)
31 | Cn1c(=O)oc2cc(S(=O)(=O)CCC(=O)NCCc3ccc(Cl)cc3)ccc21 | -10.6% (inactive) | 
32 | CCOC(=O)c1ccc(NC(=O)c2c(NCc3cccs3)sc3c2CCCC3)cc1 | -12.1% (inactive) | 
33 | CCN(CCCNC(=O)c1cc2c(=O)n(CC)c3ccccc3c2s1)Cc1ccccc1 |  | 18.5 µM (active)
34 | CCOc1ccc(N(Cc2ccccc2)C(=O)c2nc(S(C)(=O)=O)ncc2Cl)cc1 |  | 0.736 µM (active)
35 | Cc1nn(CC(=O)N2CCN(c3cccc(C(F)(F)F)c3)CC2)c(=O)c2cc3sccc3n12 | 1.19% (inactive) | 
36 | CCOc1ccc(N(Cc2ccccc2)C(=O)c2nc(SCC)ncc2Cl)cc1 | -13% (inactive) | 
37 | Cc1ccc(NC(=O)c2cc3cc(C)ccc3n2C)cc1 | -1.67% (inactive) | 
38 | COc1cc(C(=O)Nc2ccc(OCc3cc(=O)n4cc(C)sc4n3)cc2)cc(OC)c1OC | -6.16% (inactive) | 
39 | Cc1ccc(Nc2nnc(-c3ccc(C)c(S(=O)(=O)N4CCCCC4)c3)c3ccccc23)cc1 | -1.69% (inactive) | 
40 | CC(C)C12CN3CC(C(C)C)(CN(C1)C3c1ccc(OCc3ccccc3)cc1)C2=O (stereo not drawn) | -2.1% (inactive) | 
41 | CCc1ccc(NC(=O)c2cc3c(=O)n(Cc4cccnc4)ccc3nc2C)cc1 | -1.59% (inactive) | 
42 | COc1ccc(NC(=O)c2cnc(Nc3ccc(C)c(Cl)c3)c3ccccc23)cc1OC | 0.723% (inactive) | 
43 | CN1CCN(C2(CNC(=O)COc3ccc(C(C)(C)C)cc3)CCCCC2)CC1 |  | 8.26 µM (active)
44 | Cn1nnnc1SCCCNCc1ccc(Cl)cc1 | -9.59% (inactive) | 
45 | CCOc1ccc(CCNC(=O)c2ccc3c(c2)sc2nc(-c4ccc(F)cc4)cn23)cc1OCC | -3.54% (inactive) | 
46 | CCc1ccc(C2CC(=O)c3c([nH]c(C(=O)OCc4ccc(C)cc4)c3C)C2)cc1 (stereo not drawn) | -16.6% (inactive) | 
47 | O=C(Cc1ccc(Cl)cc1)Nc1ccc2nn(-c3ccc(Cl)cc3)nc2c1 | -7.33% (inactive) | 
48 | CCC(C)NC(=O)Cn1c(=O)n(-c2ccc(Cl)cc2)c(=O)c2c3c(sc21)CCCC3 (stereo not drawn) | 7.38% (inactive) | 
